Screens: PubChem BioAssay, National Center for Advancing Translational Sciences (NCATS)
TDP1 block: TDP1 (human) enzyme inhibition; 350,000 compounds, 0.28% hits; AID 485290; recombinant TDP1, AlphaScreen DNA substrate cleavage; Potency, µM (titrated, usually from 130 µM), inactives show at the top dose activity change, negative = inhibition, usual class: inhibitors; further: potency means the concentration at half of the fitted maximal effect; nearly all actives have a fitted effect of over 40% in size
Target sequence (Q9NUW8 whole entry, looked up): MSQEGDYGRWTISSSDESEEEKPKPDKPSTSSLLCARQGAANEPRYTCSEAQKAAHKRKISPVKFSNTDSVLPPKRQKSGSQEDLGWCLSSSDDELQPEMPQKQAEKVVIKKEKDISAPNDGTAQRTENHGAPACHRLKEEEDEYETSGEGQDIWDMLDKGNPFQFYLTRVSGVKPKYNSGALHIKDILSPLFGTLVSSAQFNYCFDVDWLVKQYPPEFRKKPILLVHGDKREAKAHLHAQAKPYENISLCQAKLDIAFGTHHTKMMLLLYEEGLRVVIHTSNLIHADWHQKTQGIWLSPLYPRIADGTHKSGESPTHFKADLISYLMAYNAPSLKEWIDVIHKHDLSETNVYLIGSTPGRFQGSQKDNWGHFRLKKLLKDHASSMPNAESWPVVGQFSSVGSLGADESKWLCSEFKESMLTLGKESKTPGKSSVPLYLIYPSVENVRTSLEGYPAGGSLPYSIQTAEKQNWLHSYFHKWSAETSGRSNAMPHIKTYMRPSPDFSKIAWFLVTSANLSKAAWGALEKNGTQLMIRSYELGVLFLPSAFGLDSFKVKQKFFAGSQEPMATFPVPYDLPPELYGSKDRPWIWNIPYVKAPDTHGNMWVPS
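Recombinant E. coli-expressed Tdp1 (1 nM) preincubated with compound 15 min at RT, then 5'-biotin/3'-phosphotyrosine-FITC DNA substrate (15 nM) added for 5 min. AlphaScreen beads (10 ug/ml) added, 10 min RT; tyrosine-FITC cleavage read as signal loss.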
ELG1 repair inh: blocks ELG1-dependent DNA repair in HEK293T cells; Potency, µM (titrated, usually from 46.1 µM), for the others: top-dose activity change, negative = inhibition, hits mostly inhibitors; HEK293T ELG1-luciferase reporter, luminescence, 16 h; DNA damage induced by 5-fluorouridine; AID 504467; 330,000 compounds, 2.3% hits; further: potency means the concentration at half of the fitted maximal effect; nearly all actives have a fitted effect of over 55% in size
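Cells (2,000 per well) received 5-fluorouridine plus test compound or DMSO and were incubated 16 hr at 37 °C, 5% CO2. Luciferase activity was read by luminescence 30 min after ONE-Glo addition; signal suppression marked inhibition of damage-induced ELG1 function.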
TDP1 cell noCPT: qHTS for Inhibitors of human tyrosyl-DNA phosphodiesterase 1 (TDP1): qHTS in cells in absence of CPT; DT40 Tdp1-/- hTDP1 cells, no CPT, ATP luminescence, 48 h; Potency, µM (titrated, usually from 46.2 µM), for inactives: at the top dose activity change, negative = growth inhibition, most hits filed as inhibitors; 420,000 compounds, 15% hits; AID 686978, 2013; further: potency means the concentration at half of the fitted maximal effect; nearly all actives have a fitted effect of over 55% in size
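A cellular qHTS used chicken DT40 cells lacking endogenous Tdp1 but carrying stably transfected human TDP1. Compounds were applied without camptothecin, and cell growth kinetics were judged by ATP-dependent luminescence after ≥48 hr.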
DT40 TDP1 CPT: growth inhibition of DT40 Tdp1-/-;hTDP1 cells with camptothecin (screen for TDP1 inhibitors) | Potency, µM (titrated, usually from 46.2 µM), inactives show top-dose activity change, negative = growth inhibition, usual class: inhibitors | 420,000 compounds, 12% hits | chicken DT40 Tdp1-/-;hTDP1 cells + 20 nM CPT, ATP luminescence, 48 h | AID 686979; further: potency means the concentration at half of the fitted maximal effect; nearly all actives have a fitted effect of over 55% in size
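Cell growth measured by CellTiter-Glo luminescence after a minimum 48 h, 37 C compound exposure with 20 nM CPT in Tdp1-knockout DT40 cells stably expressing hTDP1, seeded 400/well; qHTS titration format.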
Giardia killer: Giardia lamblia killing; Giardia lamblia trophozoite viability; activity change, % at 7.66 µM, hits read low; 340,000 compounds, 0.15% hits; in the data active means activity change below about -80%; inconclusive means between about -30% and that limit;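 further: parasites exposed to compound for two days anaerobically before the ATP read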
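Trophozoites 100 cells/well + cpd; 48 hrs, 37 deg C, anaerobic. ATPLite 1-Step added, 15-30 min RT, luminescence read (ATP-based viability).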
IL1B secr inh: inhibitors of inflammasome signaling (IL-1 beta secretion) | THP-1 LPS/ATP IL-1B secretion, AlphaLISA, 16 h; active compounds read low | activity change, % at 57.5 µM | 360,000 compounds, 4.7% hits | AID 743279; in the data active means activity change below about -50%; inconclusive means mostly about -30% to -49%
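Secreted IL-1B measured by AlphaLISA bead assay after 16 h compound exposure of THP-1 cells; compounds (final up to 57.5 uM) added 1 h before LPS (250 ng/mL) and ATP (1.25 mM) stimulation; lower signal means less secretion.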
Starred values were filed as active, the others as inactive; ? = inconclusive; / = no result shown; [ ] = remark or other dose. In the library only some 19% were active in any assay of this set; here they are far more common. Unless noted, the call rests on the fitted dose curve; in most records, active means well fitted curve in the direction sought with a large enough effect; inconclusive means small, poorly fitted or top-dose-only effect, or another doubt; inactive means no such curve, though single readings can be large; an effect the other way counts as inactive or inconclusive. On the % scale 0 is the no-effect control and ±100 the full control effect.

SMILES	TDP1 block	ELG1 repair inh	TDP1 cell noCPT	DT40 TDP1 CPT	Giardia killer	IL1B secr inh
CCN(Cc1ccccc1)C(=O)c1nn(-c2ccc(OC)cc2)c(=O)c2c1c1ccccc1n2C	-11%	18µM*	23µM*	12µM*	9	0
CCNC(=O)c1cc2c(c(-c3cccc(-c4cccc(C(=O)N(C)C)c4)c3)n1)[C@@H](CCO)N(S(=O)C(C)(C)C)C2 (stereo not given in full)	/	/	21µM*	?	/	-23
CN(C)S(=O)(=O)c1cccc(-c2nn(-c3ccccc3)cc2/C=C(\C#N)c2nc3ccccc3[nH]2)c1	0%	2.6µM*	5.8µM*	5.2µM*	15	-3
Cc1cccc(C(=O)N[C@H]2CC[C@@H](n3cc(C(=O)N4CCCC4)nn3)CC2)c1	/	/	-7%	23%[9.04 µM]	/	/
N#C/C(=C\c1ccccc1)C(=O)NNS(=O)(=O)c1cccc([N+](=O)[O-])c1	3%	29%	3%	?	-5	2
CCc1nc(Nc2ccccc2OC)c2oc3ccccc3c2n1	/	-26%	?	?	-24	-54*
CCOC(=O)C1CCN(S(=O)(=O)c2cc(Br)cc3c2N(C(=O)C2CC2)CC3)CC1	6%	?	-12%	?	-8	19
COc1cc(NC(=O)c2cc3cccc(OC)c3o2)cc(C(=O)Nc2cccc(C(F)(F)F)c2)c1	5%	12µM*	5.2µM*	6.5µM*	-10	40
O=C(N1CCN(c2ccccc2)CC1)C12CC3CC(CC(C3)C1)C2	4%	0%	?	-18%	-5	6
Cn1nccc1NS(=O)(=O)c1ccc(NC(=O)C(F)(F)F)cc1	4%	3%	-10%	2%	-14	/
CCc1nc2c(OCC(=O)c3ccc(Cl)cc3Cl)cccn2c1N(C)C(=O)COc1ccccc1	/	/	?	?	/	-25
CCN1CCN(c2ncc3c(n2)CCN(Cc2ccc(OC(C)C)cc2)C3)CC1	4%	/	?	?	/	/
CCOC(=O)Cn1c(=NC(=O)C2COc3ccccc3O2)sc2cc(S(N)(=O)=O)ccc21 (stereo not given)	8%	-18%	21µM*	?	14	-13
O=C(COC(=O)/C=C/c1ccccc1[N+](=O)[O-])NC1CC1	1%	3%	21µM*	?	15	11
COC(=O)c1cc2oc3ccccc3c2n1CC(=O)Nc1ccc(Cl)cc1F	-1%	/	?	?	/	/
O=C(CCN1C(=O)CSc2ccccc21)Nc1ccc(OC(F)(F)F)cc1	0%	-26%	?	?	3	?
COc1cccc(-n2nnnc2SCC(=O)Nc2ccc3c(c2)OCCO3)c1	-2%	-1%	-29%	-24%	-12	21
CCN(C(=O)COC(=O)CCn1c(C)csc1=O)c1c(N)n(Cc2ccccc2)c(=O)[nH]c1=O	0%	9%	-5%	-7%	11	0
CC1(C)OC(=O)C2(Cc3ccc(Cl)cc3N3CCCC32)C(=O)O1 (stereo not given)	1%	/	?	-9%	11	/
CN(C)C(=O)c1ccc(-c2cncnc2NCc2ccccc2)cc1	/	/	0%	-15%	/	/
Cc1ccc(-c2cc(C(=O)NCc3cnn(C)c3C)c3ccccc3n2)cc1C	-2%	/	18µM*	?	/	/
O=c1c(-c2cc(O)c(O)c(O)c2)coc2cc(O)c(O)c(O)c12	0.28µM*	/	?	?	/	/
CCOC(=O)c1c(NC(=O)c2cccnc2)sc(C(C)=O)c1C	-3%	-12%	?	?	2	28
O=C(COC(=O)CC(c1ccccc1)c1ccccc1)NCc1ccc(Cl)cc1	5%	16µM*	-8%	-27%	4	-71*
COCCN1C(=O)C(CC(=O)Nc2ccc(C(C)=O)cc2)SC1=Nc1ccccc1 (stereo not given)	3%	1%	?	16µM*	-6	15
SMILES	TDP1 block	ELG1 repair inh	TDP1 cell noCPT	DT40 TDP1 CPT	Giardia killer	IL1B secr inh
O=C(COC(=O)CCSc1ccccc1)NCc1ccc(F)cc1	-2%	4%	1%	14%	10	62
CCn1cc(C(=O)NCc2ccc3c(c2)OCO3)c(=O)c2cc(F)c(N3CCN(C(=O)c4ccco4)CC3)cc21	3%	9.2µM*	10µM*	12µM*	19	-59*
COc1ccc(C(CCNCc2ccc(N(C)C)cc2)C(C)C)cc1 (stereo not given)	11%	?	7.3µM*	7.3µM*	-1	-100*
N#C/C(=C\c1ccc(-c2ccc(S(=O)(=O)N3CCOCC3)cc2)o1)C(=O)NC1CC1	7%	?	21µM*	12µM*	6	-2
O=[N+]([O-])c1cccc(-c2c[n+]3c(n2-c2ccccc2)SCC3)c1	0%	?	-6%	20%	7	31
COc1ccc([N+](=O)[O-])cc1N(CC(O)CN1C(=O)NC(C)(C)C1=O)S(=O)(=O)c1ccc(C)cc1 (stereo not given)	/	/	-23%	-11%	/	-11
NN=C1c2ccccc2-c2ccc(N)cc21	/	/	?	?	-26	-1
COCc1cc(=O)[nH]c(SCCS(=O)(=O)c2ccc(Cl)cc2Cl)n1	9%	?	?	21µM*	12	-28
CCc1ccc(NC(=O)CSC2=Nc3ccccc3C3=NC(CC(=O)NCc4ccccc4)C(=O)N23)cc1 (stereo not given)	1%	/	0%	-8%	/	/
Cc1ccn2cc(-c3ccc(C)c(NS(=O)(=O)c4ccc(Cl)cc4)c3)nc2c1	5%	/	21µM*	23µM*	/	/
CC(=O)c1cc2c(cc1NC(=O)CN1Cc3ccccc3C1=O)OCO2	5%	-1%	5%	-9%	-8	-8
Cc1cc(C)cc(-n2nnnc2SCC(=O)Nc2nc(-c3ccc(F)cc3)cs2)c1	3%	?	-19%	?	19	18
O=c1c2ccccc2[nH]c2ccc(O)cc12	40µM*	?	-25%	16%	21	-71*
COc1ccc(NC(C)=O)cc1NC(=O)C1CCCN1C(=O)c1cccs1 (stereo not given)	1%	12%	1%	-20%	-7	6
COc1ccc(-n2ncc(C(=O)Nc3ccc4c(c3)OCCO4)c2C2CCN(C(=O)OC(C)(C)C)CC2)cc1	2%	/	16µM*	21µM*	/	/
O=C(/C=C/c1ccc(Cl)cc1)N(c1ccccn1)C1CCCCC1	2%	?	21µM*	?	8	-57*
COc1ccc(-c2csc(-c3ccccc3)n2)c(OC)c1	-7%	?	-8%	-3%	-4	-4
Cc1ccc(C)c(NC(=O)c2ccccc2NC(=O)C2CCCO2)c1 (stereo not given)	6%	10%	?	?	18	-13
Cc1cc(C(=O)CSc2nnc3ccccn23)c(C)n1-c1ccccc1	6%	?	23µM*	?	-11	5
CC(=O)N1c2ccc(S(=O)(=O)NCCC(=O)Nc3ccc(C)c(F)c3)cc2CC1C (stereo not given)	2%	-1%	21µM*	?	7	55
COc1cccc(C2NC(C(=O)O)CCC2C)c1 (stereo not given)	9%[21 µM]	/	/	/	/	/
CCC(Sc1ncnc2sc3c(c12)CCCC3)C(=O)OC(C)C (stereo not given)	/	/	?	18µM*	/	/
